Rows were chosen to be rich in hits. Some 17% of all compounds tested hit in one or more screens of this group.
DT40 TDP1 CPT = qHTS for Inhibitors of human tyrosyl-DNA phosphodiesterase 1 (TDP1): qHTS in cells in presence of CPT; Potency, µM (doses to about 46.2 µM), for the others: at the top dose activity change, negative = growth inhibition, actives largely listed as inhibitors; chicken DT40 Tdp1-/-;hTDP1 cells + 20 nM CPT, ATP luminescence, 48 h; AID 686979, 2013; 420,000 tested, 12% active; further: on the % scale 0 is the no-effect control and ±100 the full control effect; nearly all actives have a fitted effect of over 55% in size
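Chicken DT40 Tdp1-/- cells complemented with human TDP1, 400 cells/well, exposed to compounds plus 20 nM camptothecin for at least 48 h at 37 C; viability read as ATP content by CellTiter-Glo luminescence.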
ClpP mod = qHTS Assay for Activators of ClpP. 340,000 tested, 1.9% active. Potency, µM (top dose mostly 57.5 µM), for inactives: at the highest dose activity change, negative = active. purified B. subtilis ClpP, FRET peptide cleavage, 20 min. ATP-dependent Clp protease proteolytic subunit (Bacillus subtilis (strain 168)), P80244. AID 651965, 2013; active means well fitted falling curve with a large enough effect; inconclusive means small, poorly fitted or top-dose-only effect; inactive means no such curve, though single readings can be large or run the other way; further: the source files actives as falling curves though it sought activators and does not explain the sign; nearly all actives have a fitted effect of over 65% in size
Target sequence (P80244 whole entry, looked up): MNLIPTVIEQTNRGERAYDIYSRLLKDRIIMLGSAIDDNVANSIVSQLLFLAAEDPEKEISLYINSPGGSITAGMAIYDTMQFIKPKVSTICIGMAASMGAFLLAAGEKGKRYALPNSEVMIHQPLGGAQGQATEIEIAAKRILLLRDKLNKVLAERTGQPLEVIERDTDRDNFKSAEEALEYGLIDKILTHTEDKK
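ClpP 10 microg/mL final, pH 8 Tris/KCl buffer with BSA, glycerol, Tween-20; compound pinned in; FRET-FV substrate; RT 20 min; Ex320/Em430; ΔFRET vs ADEP 5.8 microM, DMSO, no enzyme.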
TDP1 cell noCPT = qHTS for Inhibitors of human tyrosyl-DNA phosphodiesterase 1 (TDP1): qHTS in cells in absence of CPT; DT40 Tdp1-/- hTDP1 cells, no CPT, ATP luminescence, 48 h; 420,000 tested, 15% active; Potency, µM (top dose mostly 46.2 µM), for the others: at the highest dose activity change, negative = growth inhibition, most hits filed as inhibitors; further: on the % scale 0 is the no-effect control and ±100 the full control effect; nearly all actives have a fitted effect of over 55% in size
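Chicken DT40 Tdp1-/- cells stably complemented with human TDP1 were seeded at 400 cells/well with DMSO in place of 20 nM camptothecin. After compound pinning, cells grew at least 48 hr at 37 °C; viability read by CellTiter-Glo luminescence.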
TDP1 inh = qHTS Assay for Inhibitors of Tyrosyl-DNA Phosphodiesterase (TDP1); recombinant TDP1, AlphaScreen DNA substrate cleavage; Potency, µM (top dose mostly 130 µM), for the others: top-dose activity change, negative = inhibition, usual class: inhibitors; 350,000 tested, 0.28% active; AID 485290, 2010; further: on the % scale 0 is the no-effect control and ±100 the full control effect; nearly all actives have a fitted effect of over 40% in size
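E. coli-derived human Tdp1, 1 nM final. Cpd preinc 15 min RT; substrate 15 nM final, 5 min RT; AS bead mix 10 ug/ml final, 10 min RT. Signal loss = tyrosine-FITC cleavage. No-enzyme wells = max signal.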
* hit, by the source's call; ? = inconclusive; nt = not tested or not shown; ! = not active in a repeat; [ ] = dose if it differs, or a comment. Unless noted, the call rests on the fitted dose curve; in most records, active means well fitted curve in the direction sought with a large enough effect; inconclusive means small, poorly fitted or top-dose-only effect, or another doubt; inactive means no such curve, though single readings can be large; an effect the other way counts as inactive or inconclusive. Potency means the concentration at half of the fitted maximal effect.

SMILES	DT40 TDP1 CPT	ClpP mod	TDP1 cell noCPT	TDP1 inh
Cc1cccc(C(=O)NCc2ccco2)c1	?	nt	-7%	nt
O=C(N/N=C/c1ccc(Cl)cc1)c1cc(-c2cccnc2)nc2ccccc12	?	0%	7.3µM*	0%
CCCCC1CCC(C(=O)N(CCCC)c2c(N)n(CCCC)c(=O)[nH]c2=O)CC1 (centres undefined)	12µM*	-2%	21µM*	1%
COCCCNC(=O)c1ccccc1NS(C)(=O)=O	6%	28µM*	-3%	0%
CCOc1ccc(-c2cc(NC(=O)Nc3ccccc3Cl)c(C(=O)OC)s2)cc1	?	14µM*	?	-3%
Cc1[nH]c(C)c(C(=O)/C=C/c2ccc([N+](=O)[O-])cc2)c1C	16µM*	1%	23µM*	nt
Cc1[nH]c(=O)[nH]c(=O)c1S(=O)(=O)Nc1cccc(Cl)c1C	-1%	-3%	11%	2%
COc1ccc(NC(=O)COC(=O)C23CC4CC(CC(O)(C4)C2)C3)cc1Cl	?	1%	?	0%
Cn1c(=O)c2c(-c3cccc(Br)c3)n(CCO)cc2n(C)c1=O	?	-3%	?	6%
Cc1cccc(NC(=O)CSc2nccn2Cc2ccco2)c1	4%	-1%	-5%	6%
COC(=O)C1CCN(Cc2ccc3c(c2)CN(C(=O)c2cc(-c4ccc(C)o4)[nH]n2)CCO3)CC1	0.082µM*	nt	?	nt
NC(N)=N/N=C/c1ccc2cccc(OCc3ccccc3)c2n1	9.2µM*	-6%	7.3µM*	nt
CC(=O)c1cccc(-c2cnc3c(NC=O)cc(-c4ccc(F)cc4)cn23)c1	16µM*	-20%	?	nt
COc1cccc(-c2nnc(Nc3nc4c(F)cccc4s3)o2)c1	21µM*	28µM*	23µM*	-2%
CCOC(=O)c1ccccc1NC(=O)Cn1c(=O)n(Cc2ccccc2)c(=O)c2c(C)c(C)sc21	-25%	-2%	?	5%
CCCCc1cc(=O)oc2cc(C)cc(OCC(=O)NCc3ccncc3)c12	-23%	3%	-23%	11%
Cc1ccc(NC(=O)c2cc(S(=O)(=O)N3CCCC(C)C3)cn2C)c(Br)c1 (centres undefined)	?	44%	?	2%
c1coc(-c2nc3ccccn3c2Nc2ccc3c(c2)OCCO3)c1	?	4%	-92%	15%
COc1ccc(CNC(=O)CN(Cc2ccco2)C(=O)CCC(=O)Nc2ccccn2)cc1	-1%	nt	-14%	-2%
O=c1cc(CN2CCN(Cc3ccccc3)CC2)c2cc3c(cc2o1)CCC3	?	0%	18µM*	nt
CCc1ccc2[nH]c(=O)c(CN(Cc3ccc4c(c3)OCO4)C(=O)c3ccco3)cc2c1	23µM*	-4%	?	-1%
COc1cccc(-c2nc(SCC(=O)NCC3CCCO3)c(-c3ccc(C)cc3)[nH]2)c1 (centres undefined)	?	?	?	5%
Clc1ccc(-c2nc3c4ccccc4ccn3c2Cc2ccccc2)cc1	16µM*	?	10µM*	nt
CSc1oc(-c2ccc(F)cc2)nc1S(=O)(=O)c1ccccc1	-1%	-15%	-15%	0%
COc1ccc(Nc2nc(-c3ccccc3)nc3ccccc23)c(OC)c1	?	nt	21µM*	?
SMILES	DT40 TDP1 CPT	ClpP mod	TDP1 cell noCPT	TDP1 inh
CC1CC(N(C(=O)c2ccccc2Cl)c2ccccc2)c2ccccc2N1 (centres undefined)	7.3µM*	-2%	5.8µM*	9%
O=C(O)c1ccccc1-c1nc2ccccc2[nH]1	-1%	nt	-24%	0%
O=C(NCCCN1CCOCC1)c1cccc(S(=O)(=O)N2CCc3ccccc32)c1	?	1%	23µM*	nt
CC1CCC(C(=O)NC(C(=O)OCC(=O)c2ccc(Br)cc2)C(C)C)CC1 (centres undefined)	?	-2%	21µM*	nt
Cc1ccnc(NS(=O)(=O)c2ccc(Oc3ccccc3)cc2)c1	?	28µM*	?	2%
COc1ccc(Nc2nc(-c3ccccc3F)nc3ccccc23)cc1OC	15µM*	-1%	15µM*	10%
Cc1[nH][nH]c(=O)c1C(c1ccc(-c2ccc(Cl)c(C(=O)O)c2)o1)c1c(C)[nH][nH]c1=O	-12%	nt	-9%	?
CCCC(=O)Nc1cccc(NC(=O)c2cccc([N+](=O)[O-])c2C)c1	?	11µM*	?	4%
O=C(Nc1ccncc1)C1C(=O)c2ccccc2N(Cc2ccccc2)C1=O (centres undefined)	1µM*	-6%	0.71µM*	0%
Cc1ccc(S(=O)(=O)c2cccc(S(=O)(=O)N3CCCC3)c2)cc1S(=O)(=O)N1CCCC1	21µM*	-1%	18µM*	-2%
Cc1ccc(S(=O)(=O)N2CCOCC2)cc1C(=O)OCC(=O)Nc1ccc(Cl)cn1	-16%	-1%	-24%	nt
COc1ccc(CC(=O)NNC(=O)COc2ccc(Br)cc2C)cc1OC	-19%	-1%	-29%	1%
CN(Cc1ccccc1)C(=O)COC(=O)CCC(=O)c1ccc(Cl)cc1	-22%	-3%	4%	0%
COc1ccc([C@@H]2CC=C(C(=O)O)[C@H](c3ccc(Cl)cc3)N2S(=O)(=O)c2ccc(C)cc2)cc1OC	0%	-2%	-8%	3%
O=C(Cc1ccccc1)NCc1ccc(-n2cccc2)cc1	3.3µM*	-1%	3.7µM*	-8%
Cc1ccc(Cl)cc1N1CCN(S(=O)(=O)c2ccc3c(c2)CCCN3C(=O)C2CCC2)CC1	-4%	1%	?	5%
Cc1cnc(NC(=O)CSc2ncc(-c3ccccc3)n2Cc2ccco2)s1	18µM*	1%	?	13%
CCN(c1ccccc1)S(=O)(=O)c1cccc(C(=O)OCC(=O)c2c(N)n(C)c(=O)n(C)c2=O)c1	?	-2%	18µM*	nt
CN1/C(=C\C(=O)COC(=O)c2ccco2)C(C)(C)c2ccccc21	?	-29%	?	4%
